Compound activity (PubChem)
CXXC DNA block: MLL CXXC-DNA interaction inhibition | AID 2662 | 290,000 compounds, 0.037% hits | Q03164 | Potency, µM (series often up to 115 µM), for inactives: at the top dose activity change, negative = inhibition, actives largely listed as inhibitors | MLL-CXXC / FITC-HOXA9 DNA fluorescence polarization; active = well fitted inhibition curve with a large enough effect in the polarisation, with a control signal flat, not every such curve was filed as active; inconclusive = small, poorly fitted or top-dose-only effect, or effect the other way, or a change in a side signal; inactive = no such curve, though single readings can be large or run the other way; the % refers to the polarisation; also: potency is read from the fitted curve at half-maximal effect
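Purified MLL-CXXC (added from a 7 uM solution) was preincubated 5 min at ambient with pinned compounds in 50 mM Tris-HCl pH 7.5, 50 mM NaCl, 1 mM DTT, 0.05% BSA. Fluorescein-labeled HOX-A9 DNA (50 nM solution) followed, 30 min, then polarization read.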
PINK1 modulator: PINK1 expression modulation | PINK1 immunofluorescence, high-content cytometry, 24 h | Potency, µM (titrated, usually from 76.6 µM), for inactives: at the highest dose activation (PINK1 increase), actives largely listed as activators | 410,000 compounds, 0.2% hits | AID 624263; active = well fitted activation curve with a large enough effect; inconclusive = small, poorly fitted or top-dose-only effect; cell line not stated here; also: potency is read from the fitted curve at half-maximal effect; % of control where 0% means no effect; nearly all actives have a fitted effect of over 65% in size
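PINK1 protein level read as immunofluorescence by microplate cytometer in a fixed, stained stable cell line after 24 h exposure to five compound concentrations, with CCCP as control.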
Menin MLL FP FL: inhibitors of human menin-MLL interaction, wild-type MLL peptide; FP activity change, % at 61.4 µM; Fluorescence polarization, fluorescein-MLL peptide displacement from menin; AID 1766; 290,000 tested, under 10 active; active = well fitted curve in the direction sought with a large enough effect in the polarisation, not every such curve was filed as active; inconclusive = small, poorly fitted or top-dose-only effect, or effect the other way, or a change in a side signal; inactive = no such curve, though single readings can be large or run the other way; the % refers to the polarisation; also: % of control where 0% means no effect
Epigenetic derep: derepresses silenced GFP reporter in murine cells. murine LDR cells, GFP reporter derepression, 30 h. Potency, µM (top dose mostly 53.9 µM), inactives show at the top dose GFP activation, actives largely listed as activators. 280,000 compounds, 0.2% hits. AID 1865; active = well fitted activation curve with a large enough effect; inconclusive = small, poorly fitted or top-dose-only effect; also: potency is read from the fitted curve at half-maximal effect; % of control where 0% means no effect; nearly all actives have a fitted effect of over 60% in size
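Murine LDR cells bearing a silenced CMV-driven GFP reporter were exposed to compound for 30 h at 37 C. After PBS washes, GFP-positive cells (20-120 um objects) counted by laser-scanning microplate cytometry.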
ClpP mod: qHTS Assay for Activators of ClpP; purified B. subtilis ClpP, FRET peptide cleavage, 20 min; 340,000 compounds, 1.9% hits; Potency, µM (titrated, usually from 57.5 µM), for the others: at the top dose activity change, negative = active; active = well fitted falling curve with a large enough effect; inconclusive = small, poorly fitted or top-dose-only effect; inactive = no such curve, though single readings can be large or run the other way; also: potency is read from the fitted curve at half-maximal effect; the source files actives as falling curves though it sought activators and does not explain the sign; nearly all actives have a fitted effect of over 65% in size
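Purified B. subtilis ClpP, 10 microg/mL final in Tris/HCl pH8 with KCl, BSA, glycerol and Tween-20, cleaved an Abz/nitrotyrosine-quenched decapeptide. Fluorescence (ex 320, em 430) was read at 0 and 20 min at room temperature. Delta was normalized to 5.8 microM ADEP and DMSO/no-enzyme controls.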
Menin MLL FP TR: menin-MLL binding inhibition, Texas Red mutant peptide; Potency, µM (series often up to 61.6 µM), inactives show at the highest dose FP activity change, negative = inhibition, hits mostly inhibitors; Menin + Texas Red MLL mutant peptide, fluorescence polarization; AID 1768; 270,000 compounds, 0.23% hits; O00255; active = well fitted inhibition curve with a large enough effect in the polarisation, with a control signal flat, not every such curve was filed as active; inconclusive = small, poorly fitted or top-dose-only effect, or effect the other way, or a change in a side signal; inactive = no such curve, though single readings can be large or run the other way; the % refers to the polarisation; also: potency is read from the fitted curve at half-maximal effect; % of control where 0% means no effect
The depositor's hits bear a star; ? = inconclusive; . = not tested or not shown; [ ] = remark or other dose. Rows were chosen to be rich in hits. Some 1.9% of all compounds tested hit in one or more screens of this group.

SMILES	CXXC DNA block	PINK1 modulator	Menin MLL FP FL	Epigenetic derep	ClpP mod	Menin MLL FP TR
O=C(O)Cc1sc(-c2ccccc2)nc1-c1ccccc1	-10%	-1%	-3	3%	32µM*	.
O=C(COc1ccccc1)Nc1cccc(-c2nc3ccccc3[nH]2)c1	8%	0%	2	-1%	32µM*	?
CCC(C)Nc1nc(Cl)nc(NCCOc2ccccc2)n1 (stereo unspecified)	0%	5%	4	2%	28µM*	-1%
CCCCCOC(=O)Cc1c(O)c2ccccc2n(C)c1=O	-5%	-2%	2	0%	28µM*	4%
COc1cc(CNc2cccc(C(=O)O)c2)cc(Br)c1OCC(=O)NC(C)(C)C	-10%	3%	1	0%	25µM*	-13%
CCOc1ccc2nc(N3CCCC3C(=O)N3CCC(c4nc5ccccc5o4)CC3)nc(C)c2c1 (stereo unspecified)	.	1%	.	.	.	.
COc1ccccc1CNC(=O)c1cc2cccc3c2n1CC(C)S3 (stereo unspecified)	.	2%	.	-3%	32µM*	.
O=C(O)Cc1sc(-c2ccc(Cl)cc2)nc1-c1ccccc1	1%	3%	-1	-2%	-24%	12%
N#Cc1c(N)nc2c(c1-c1cccnc1)CCCCC2	2%	-3%[38.3 µM]	0	0%	-27%	-6%
CC1(C)OB(c2cnc(C#N)nc2)OC1(C)C	.	0%	.	.	-4%	.
CC1CCC2(CC1)NC(=O)N(CC(=O)c1ccc[nH]1)C2=O (stereo unspecified)	-4%	3%	-1	-1%	28µM*	.
COC(=O)c1ccccc1NC(=O)NCc1ccco1	5%	-3%[38.3 µM]	0	0%	28µM*	-10%
CCCc1n[nH]c2c1C(=O)CC(C)(C)C2	0%	2%	-1	2%	-1%	14%
CCN(C)C1CN(Cc2cn(Cc3ccccc3)nn2)S(=O)(=O)C1 (stereo unspecified)	.	0%	.	.	-2%	.
COc1cc2[nH]c(=O)n(CCCC(=O)NCc3ccccc3)c(=O)c2cc1OC	.	-1%	.	5%	5%	.
CCCCN(CC)CCCNC(=O)C1CCN(c2nc3ccc(CC)cc3s2)CC1	.	-1%	.	-2%	-5%	.
Cc1cccc(C)c1NC(=O)CN1C(=O)S/C(=C\c2cccn2-c2cccc(C(=O)O)c2)C1=O	6%	2%	9	0%	28µM*	28%
C(=C\c1ccnc2ccccc12)/c1ccc(N2CCOCC2)cc1	.	?	.	.	1%	.
CCOC(=O)COc1ccccc1/C=N\NC(=O)c1cc2c(ccc3ccccc32)o1	0%	0%	.	.	28µM*	.
O=C(C[n+]1cccc(O)c1)Nc1ccc(Br)cc1	-8%	2%	-2	0%	28µM*	-6%
Cn1c(=O)c(NC2CCCCC2)c2c3c(cccc31)C(=O)c1ccccc1-2	?	15%	?	0.13µM*	.	?
CCOC(=O)/C(=C\C=C1/Sc2cc(OCC)c(OCC)cc2N1CC)C(C)=O	?	?	?	5.6µM*	-21%	-15%
FC(F)(F)c1cc(-c2cccs2)nc2ncnn12	-7%	0%	-2	4%	.	4%
Cc1ccc(S(=O)(=O)NCC(c2ccc3c(c2)OCO3)N2CCOCC2)cc1 (stereo unspecified)	.	0%	.	.	28µM*	.
Cc1ccc(NS(=O)(=O)c2cc([N+](=O)[O-])ccc2N/N=C/c2sc(N3CCOCC3)nc2-c2ccccc2)c(C)c1	5%	13%	18	32µM*	1%	.
SMILES	CXXC DNA block	PINK1 modulator	Menin MLL FP FL	Epigenetic derep	ClpP mod	Menin MLL FP TR
Cn1cccc1/C=C1\CC(C(C)(C)C)C/C(=C\c2cccn2C)C1=O (stereo unspecified)	32%	?	?	2.8µM*	1%	0%
O=C(CSCc1ccccc1Cl)N1CCN(c2ccccn2)CC1	15%	0%[38.3 µM]	2	-1%	32µM*	-8%
COc1ccc(-c2cc(C(F)(F)F)nc(NC3CCCC3)n2)cc1OC	2%	?	7	-1%	35µM*	-17%
CC[C@H](C)[C@H](NC(=O)[C@H](CO)NC(=O)[C@@H](NC(=O)[C@H](CO)NC(=O)[C@@H](NC(=O)[C@H](CC(N)=O)NC(=O)[C@H](Cc1ccccc1)NC(=O)[C@H](CO)NC(=O)[C@H](CS)NC(=O)[C@H](CC(N)=O)NC(=O)[C@H](CCCCN)NC(=O)[C@@H](NC(=O)[C@H](CCC(=O)O)NC(=O)CN)[C@@H](C)CC)[C@@H](C)CC)[C@@H](C)O)C(=O)N[C@@H](CCCN=C(N)N)C(=O)O	.	.	0	.	.	13%
Cc1cc(C)cc(C(=O)Nc2c(C(=O)Nc3ccccc3F)oc3ccccc23)c1	.	5%	.	-1%	13µM*	.
O=C(COC(=O)c1cccs1)Nc1nc(-c2ccccc2)cs1	1%	1%	2	-1%	32µM*	-21%
COc1ccc(OC)c(CNC(=O)c2ccc(-c3nc(CSc4ccccc4)c(C)o3)cc2)c1	.	0%	.	-2%	18µM*	.
CCCCC(=O)NC(c1ccc(OC)cc1)c1ccc2cccnc2c1O (stereo unspecified)	.	0%	.	.	1%	.
O=C(NNC(=O)c1cc2cc3ccccc3nc2s1)c1ccc(F)cc1	30%	10%	2	0%	?	3.2µM*
CC(=O)Nc1ccc(S(=O)(=O)N2CCN(c3cc(C)nc4ccccc34)CC2)cc1	6%	0%	4	1%	-6%	38%
CC(=O)Nc1ccc(S(=O)(=O)NNC(=O)c2cc3c4ccccc4n(C)c3s2)cc1	4%	3%	5	-1%	28µM*	11%
O=C1CC(c2ccco2)CC2=C1C(c1ccccc1)n1nc(C(F)(F)F)nc1N2 (stereo unspecified)	-13%	8%	11	-1%	25µM*	?
CO[C@H]1[C@H](NC(=O)c2ccsc2)c2ccccc2C12CCN(Cc1c(O)ccc3ccccc13)CC2	.	1%	.	.	.	.
CCCCn1c(/C=C/c2ccco2)nc2ccccc21	-7%	-1%	?	?	-30%	?
CC(C)c1c(C(=O)N2CCN(CCO)CC2)cnn1-c1nccc(-c2cccs2)n1	.	0%	.	.	.	.
Cc1nn(C)c2c1c(-c1ccccc1)cc(=O)n2Cc1ccccc1Cl	.	4%	.	1%	28µM*	.
O=C(CSc1ccc(Cl)cc1)Nc1cccc(-c2nc3ccccc3[nH]2)c1	43%	?	3	1%	13µM*	-15%
Cc1ncc2c(c1CNC(=O)c1ccc3c(c1)OCO3)CCN(C(=O)c1csc3c1CCCC3)C2	.	0%	.	.	.	.
Fc1cccc(-c2cc3nc(-c4ccccc4)cc(N4CCC5(CC4)OCCO5)n3n2)c1	-11%	18%	-1	0%	?	-8%
CCC(=O)Nc1c(S(=O)(=O)c2ccc(C)cc2)c2nc3ccccc3nc2n1C(C)c1ccccc1 (stereo unspecified)	7%	2%	0	4%	20µM*	-2%
CCOC(=O)c1c(C)[nH]c2cc(Br)c(O)cc12	3%	2%	1	6%	-2%	13%
COCCn1c(-c2ccc(OC(F)(F)C(F)C(F)(F)F)cc2)nc2c1c(=O)[nH]c(=O)n2CC(C)C (stereo unspecified)	21%	6%	5	2%	28µM*	?
Cn1cc(C(=O)Nc2ccc(Cl)cc2)c(C(F)(F)F)n1	0%	3%	-2	-1%	0%	25%
